Screening data from PubChem.
Tau fibril FP = blocks human tau fibril formation measured by polarization. P10636. Potency, µM (top dose mostly 57.7 µM), for the others: at the top dose activity, negative = inhibition, actives largely listed as inhibitors. AID 1468. hit rate 0.39% among 280,000. K18 P301L tau heparin fibrillization, Alexa594 FP, 6 h; further: potency means the concentration at half of the fitted maximal effect; nearly all actives have a fitted effect of over 55% in size
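Steps: dispense K18 P301L tau (15 uM plus 0.24 uM Alexa 594 tracer, final) in pH 7 sodium acetate; add compound; add heparin (20 uM final); incubate 6 hr, 37 C; add ThT (30 uM final); after 1 hr ambient, read FP.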
JMJD2E inh = blocks human JMJD2E demethylase activity | Potency, µM (doses to about 57.1 µM), for the others: top-dose activity change, negative = inhibition, usual class: inhibitors | JMJD2E catalytic domain, FDH-coupled NADH fluorescence (FDH is formaldehyde dehydrogenase) | hit rate 1.6% among 230,000; active means well fitted inhibition curve with a large enough effect, not every such curve was filed as active; inconclusive means small, poorly fitted or top-dose-only effect, or another doubt; inactive means no such curve, though single readings can be large or run the other way;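 further: potency means the concentration at half of the fitted maximal effect; 0% = wells with enzyme and -100% = buffer wells without enzyme; nearly all actives have a fitted effect of over 50% in size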
Target sequence (B2RXH2 1-337 limits assumed): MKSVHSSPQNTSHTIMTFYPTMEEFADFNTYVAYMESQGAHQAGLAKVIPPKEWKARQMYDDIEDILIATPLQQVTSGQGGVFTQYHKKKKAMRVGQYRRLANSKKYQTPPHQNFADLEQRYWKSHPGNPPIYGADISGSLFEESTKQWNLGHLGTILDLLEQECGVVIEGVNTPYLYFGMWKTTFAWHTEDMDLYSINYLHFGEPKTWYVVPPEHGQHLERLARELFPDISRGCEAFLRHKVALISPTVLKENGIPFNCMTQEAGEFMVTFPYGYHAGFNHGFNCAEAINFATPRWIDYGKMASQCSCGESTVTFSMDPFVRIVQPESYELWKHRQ
PNC assembly inh = inhibitors of perinucleolar compartment assembly. PC3M PTB-GFP, PNC prevalence imaging, 16 h; stronger effect = lower value. activity change (PNC), negative = inhibition, % at 10 µM. hit rate 3.1% among 140,000. AID 2417;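 active means readout at or below -70, meaning at least 70% loss of cells showing the perinucleolar compartment, a nuclear body marking cancer cells; inconclusive means readout between -30 and a set limit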;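 further: plate controls were DMSO wells for no effect and camptothecin positive control wells for full effect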
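Compounds are pinned in duplicate onto adhered PC3M cells stably expressing GFP-tagged PTB and incubated 16 h at 37 C. Cells are then fixed, nuclei stained with Hoechst, and PNC-positive cells counted.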
Tau fluor counter = counter-screen for tau fibril formation inhibitors; tau K18 P301L Alexa594 fluorescence, heparin fibrillization; Potency, µM (highest dose often 57.7 µM), for inactives: top-dose activity change, negative = decrease; hit rate 0.93% among 280,000; AID 1463; further: potency means the concentration at half of the fitted maximal effect; nearly all actives have a fitted effect of over 55% in size
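Human K18 P301L tau (15 uM unlabeled plus 0.24 uM Alexa 594-labeled, final) in 100 mM sodium acetate pH 7 was mixed with compound and 20 uM heparin and incubated 6 hr at 37 C.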
Tau ThT inhib = tau fibrillization inhibition (ThT binding). recombinant tau K18 P301L (four-repeat tau fragment), heparin-induced fibrillization, ThT fluorescence. Potency, µM (doses to about 57.4 µM), inactives show top-dose activity, negative = inhibition, hits mostly inhibitors. hit rate 2.1% among 270,000; further: potency means the concentration at half of the fitted maximal effect; nearly all actives have a fitted effect of over 55% in size
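Tau K18 P301L fragment (15 uM unlabeled plus 0.24 uM Alexa 594-labeled) in 100 mM sodium acetate pH 7 with compound, fibrillization induced by 20 uM heparin for 6 hr at 37 C. Thioflavin T (30 uM) added, fluorescence read after 1 hr (ex 450, em 510 nm).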
NPSR antagonist = blocks cAMP signaling of the human neuropeptide S receptor. hit rate 1% among 220,000. CHO-NPSR cells, cAMP TR-FRET, antagonist mode. Potency, µM (top dose mostly 38.3 µM), inactives show top-dose activity change, negative = inhibition, actives largely listed as inhibitors. Q6W5P4; further: potency means the concentration at half of the fitted maximal effect; nearly all actives have a fitted effect of over 50% in size
Target sequence (Q6W5P4 whole entry, looked up): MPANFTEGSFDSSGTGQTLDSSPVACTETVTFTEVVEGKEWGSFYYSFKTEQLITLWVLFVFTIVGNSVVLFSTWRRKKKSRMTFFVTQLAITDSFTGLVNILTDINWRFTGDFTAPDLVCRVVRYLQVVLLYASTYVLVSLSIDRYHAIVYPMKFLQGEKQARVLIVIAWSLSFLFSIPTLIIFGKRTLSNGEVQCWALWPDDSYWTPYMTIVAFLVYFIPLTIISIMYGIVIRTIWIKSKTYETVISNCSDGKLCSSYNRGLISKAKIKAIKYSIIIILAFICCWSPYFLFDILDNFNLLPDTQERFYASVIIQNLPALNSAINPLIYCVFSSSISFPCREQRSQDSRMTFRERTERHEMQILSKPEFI
Numbers without * were called inactive; ? = inconclusive; · = no result shown; [ ] = remark or other dose. An excerpt weighted towards active compounds, which were near 5.1% of everything screened. Unless noted, the call rests on the fitted dose curve; in most records, active means well fitted curve in the direction sought with a large enough effect; inconclusive means small, poorly fitted or top-dose-only effect, or another doubt; inactive means no such curve, though single readings can be large; an effect the other way counts as inactive or inconclusive. Unless noted, on the % scale 0 is the no-effect control and ±100 the full control effect.

SMILES	Tau fibril FP	JMJD2E inh	PNC assembly inh	Tau fluor counter	Tau ThT inhib	NPSR antagonist
O=C(Cn1cc(/C=C\[N+](=O)[O-])c2ccccc21)Nc1ccccc1	-5%	-1%	·	-23%	·	13µM*
O=c1c(O)c(-c2ccc(O)cc2)oc2cc(O)ccc12	3%	?	·	?	?	·
COc1ccccc1-c1cc(C(=O)Nc2cc(C)nn2-c2ccccc2)no1	6%	?	-129*	3%	3%	-11%[46.1 µM]
c1ccc2[nH]c(SCc3cscn3)nc2c1	3%	-2%	-103*	4%	-5%	3%[46.1 µM]
CCOC(=O)c1sc(NC(C)=O)cc1C	-6%	6%	14	-2%	-4%	-5%[46.1 µM]
O=C(c1cc2ccccc2oc1=O)N1CCN(c2ccc(Cl)cc2)CC1	-2%	·	·	-27%	?	·
COC(CNC(=O)c1ccc2c3c(onc13)-c1ccccc1C2=O)OC	?	-22%	·	16µM*[quencher]	16µM*	?
O=C1c2ccccc2C(=O)C1c1ccc2ccccc2n1	2%	5%	20	-5%	2.2µM*	-12%[46.1 µM]
COc1cc(NC(=O)Nc2cccc([N+](=O)[O-])c2)cc(OC)c1	?	5%	·	14µM*[quencher]	?	-22%
c1ccc(Cn2nc(-c3ccccc3)nc2-c2ccccc2)cc1	-3%	-6%	57	-18%	-7%	-7%
COC(=O)C1=CN(Cc2ccc(OC)cc2)C=C(C(=O)OC)C1c1cccs1	0%	?	·	-29%	?	?
Nc1nc2c(c(=O)[nH]1)C(c1ccccc1)C1=C(N2)c2ccccc2C1=O (stereo unspecified)	6%	?	·	?	6.3µM*	-1%
CC(C)C1Nc2c(O)cc(Cl)c([N+](=O)[O-])c2C2C=CCC21 (stereo unspecified)	2%	-5%	·	?	11µM*	-15%
COc1cc(/C=C2\C(=O)NN(c3ccc(C)cc3)C2=O)cc([N+](=O)[O-])c1O	-4%	-13%	·	?	13µM*	-56%
O=C(/C=C/Nc1ccccc1O)c1ccco1	-7%	-20%	·	-26%	13µM*	-3%
CCOc1ccc(C(=O)Nc2ccc(-c3nc4ccccc4[nH]3)cc2)cc1[N+](=O)[O-]	-17%	-2%	-116*	-16%	?	16%
CCOC(=O)c1ccc(COC(=O)c2ccc3c(c2)-c2ccccc2C3=O)cc1	2%	6%	31	-25%	?	-3%[46.1 µM]
Cc1cc(NC(=O)CSc2nnc(Cc3ccccc3)n2C)no1	5%	4%	?	-5%	-8%	8%[46.1 µM]
CC(=O)c1cc2c(cc1N/C(=N/S(=O)(=O)c1ccc(Br)cc1)c1ccccc1)OCO2	-20%	?	·	-18%	?	-30%
COc1ccccc1C(=O)NC1(C(F)(F)F)C(=O)Nc2c1c(=O)[nH]c(=O)n2-c1ccccc1 (stereo unspecified)	-2%	·	·	-1%	-1%	·
CC(C)CNC(=O)c1c(-c2ccccc2)c(-c2ccccc2)nn(C)c1=O	2%	·	·	-3%	3%	·
COC(=O)c1[nH]c2ccc(F)cc2c1NC(=O)CCN1CC(C)OC(C)C1 (stereo unspecified)	-3%	10%	-89*	-2%	2%	24%[46.1 µM]
CC(C)CCN1C(=O)c2ccccc2CC1(C)C(=O)NC1CCCCC1 (stereo unspecified)	-1%	·	·	2%	4%	·
CCNCC(=O)N1c2ccccc2CCc2ccc(NC(C)=O)cc21	0%	1%	-105*	4%	1%	8%
CCOC(=O)c1ccccc1NC(=O)c1cccnc1	-9%	-8%	?	1%	1%	-8%[46.1 µM]
SMILES	Tau fibril FP	JMJD2E inh	PNC assembly inh	Tau fluor counter	Tau ThT inhib	NPSR antagonist
O=C1N=C(N2CCOCC2)S/C1=C1\C(=O)N(Cc2ccccc2)c2ccccc21	4%	13%	26	-4%	?	-6%[46.1 µM]
COC(=O)c1c(-c2ccc(C(C)(C)C)cc2)csc1NC(=O)C1C2CCC(O2)C1C(=O)O (stereo unspecified)	-13%	16µM*	-98*	-5%	?	-18%
O=C(CSc1nc2cccnc2n1Cc1ccccc1)NCc1ccco1	2%	-20%	31	-7%	-9%	-4%[46.1 µM]
CCOC(=O)c1ccc(NC(=O)CSc2nc3ccccc3c(=O)n2CCNC(C)=O)cc1	-13%	·	·	-1%	10%	·
COc1ccc(Br)cc1CNC(=O)c1ccc(-n2c(C)cc3c2CCC(C)C3)cc1 (stereo unspecified)	-13%	·	·	-16%	?	·
Cc1ccc(Nc2c([N+](=O)[O-])c(=O)n(C)c3ccccc23)cc1	6%	-6%	·	-12%	?	10%
CNc1sc(C(=O)c2cccs2)c(N)c1-c1nc2ccccc2s1	32µM*	-1%	26	11µM*[quencher]	7.9µM*	3.2µM*
COc1ccc(Nc2nc(-c3sc(N)nc3C)cs2)cc1	?	5%	?	?	8.9µM*	-21%[46.1 µM]
Cc1csc(N/N=C\c2cccnc2)n1	-9%	?	·	?	?	-2%
CCOc1ccc2c(c1)/C(=N/N1C(=O)c3ccccc3C1=O)C(=O)N2	-5%	-1%	·	-12%	?	-16%
CCc1ccc2c(c1)C(=O)C(=O)N2CC(=O)Nc1ccc(NC(=O)c2ccccn2)cc1	-4%	2%	·	?	14µM*	7%
COc1ccc(Cl)cc1-c1n[nH]c(=S)o1	6%	?	-8	-1%	-9%	6.3µM*
CCN(CC)C(=O)CN(C#N)c1nc(C)cc(C)n1	1%	-10%	-3	-3%	0%	26%
O=c1cc(-c2ccc(F)cc2)nc(SCc2nc(-c3cccc(C(F)(F)F)c3)no2)[nH]1	-11%	·	·	-1%	4%	·
Cc1cccc(N2CCN(C(=O)Cn3ncc4c3-c3ccccc3OC4)CC2)c1C	1%	·	·	-21%	-17%	·
Cc1cc(C)cc(Oc2cc(NC(=O)c3cn(C)nc3C)cc([N+](=O)[O-])c2)c1	?	-10%	5	2.5µM*[quencher]	5%	-11%[46.1 µM]
COc1ccc(-c2nnc3c4ccccc4c(C)nn23)cc1	1%	1%	-89*	-10%	?	?
Cc1cc(O)c(C(c2ccccc2)N2CCC(C)CC2)c(=O)n1Cc1ccco1 (stereo unspecified)	-14%	·	·	-11%	?	·
COC(=O)c1ccccc1NC(=O)NCC1CCCO1 (stereo unspecified)	-3%	?	-122*	0%	-3%	14%[46.1 µM]
Cc1cc(NC(=O)CSc2nc(-c3cccs3)cc(C(F)(F)F)n2)no1	-9%	?	-97*	-4%	8%	-15%[46.1 µM]
Cc1ccc(C)c(N2CCN(C(=O)C3CCN(S(=O)(=O)c4ccc5[nH]c(=O)oc5c4)CC3)CC2)c1	-4%	·	·	-28%	-2%	·
COc1ccc(CNc2ncnc(N)n2)cc1	-4%	-7%	-101*	-8%	-12%	-4%[46.1 µM]
CCOC(=O)CSc1nc(-c2ccc(C)cc2C)cc(-c2ccccc2)c1C#N	-12%	·	·	-14%	-7%	·
